This passage reports Percent Effect results from ChEMBL document CHEMBL3988442, “University of Dundee, Small-Polar-MMV Screening Library” (2021).

Out of some 67,000 compounds screened, about 300 (0.45%) showed an effect of 50% or more. Shown is part of a subset that was picked to be rich in strong results.

Sequence of Polyketide synthase Pks13 (Mycobacterium tuberculosis (strain ATCC 25618 / H37Rv)) (I6X8D2 whole entry): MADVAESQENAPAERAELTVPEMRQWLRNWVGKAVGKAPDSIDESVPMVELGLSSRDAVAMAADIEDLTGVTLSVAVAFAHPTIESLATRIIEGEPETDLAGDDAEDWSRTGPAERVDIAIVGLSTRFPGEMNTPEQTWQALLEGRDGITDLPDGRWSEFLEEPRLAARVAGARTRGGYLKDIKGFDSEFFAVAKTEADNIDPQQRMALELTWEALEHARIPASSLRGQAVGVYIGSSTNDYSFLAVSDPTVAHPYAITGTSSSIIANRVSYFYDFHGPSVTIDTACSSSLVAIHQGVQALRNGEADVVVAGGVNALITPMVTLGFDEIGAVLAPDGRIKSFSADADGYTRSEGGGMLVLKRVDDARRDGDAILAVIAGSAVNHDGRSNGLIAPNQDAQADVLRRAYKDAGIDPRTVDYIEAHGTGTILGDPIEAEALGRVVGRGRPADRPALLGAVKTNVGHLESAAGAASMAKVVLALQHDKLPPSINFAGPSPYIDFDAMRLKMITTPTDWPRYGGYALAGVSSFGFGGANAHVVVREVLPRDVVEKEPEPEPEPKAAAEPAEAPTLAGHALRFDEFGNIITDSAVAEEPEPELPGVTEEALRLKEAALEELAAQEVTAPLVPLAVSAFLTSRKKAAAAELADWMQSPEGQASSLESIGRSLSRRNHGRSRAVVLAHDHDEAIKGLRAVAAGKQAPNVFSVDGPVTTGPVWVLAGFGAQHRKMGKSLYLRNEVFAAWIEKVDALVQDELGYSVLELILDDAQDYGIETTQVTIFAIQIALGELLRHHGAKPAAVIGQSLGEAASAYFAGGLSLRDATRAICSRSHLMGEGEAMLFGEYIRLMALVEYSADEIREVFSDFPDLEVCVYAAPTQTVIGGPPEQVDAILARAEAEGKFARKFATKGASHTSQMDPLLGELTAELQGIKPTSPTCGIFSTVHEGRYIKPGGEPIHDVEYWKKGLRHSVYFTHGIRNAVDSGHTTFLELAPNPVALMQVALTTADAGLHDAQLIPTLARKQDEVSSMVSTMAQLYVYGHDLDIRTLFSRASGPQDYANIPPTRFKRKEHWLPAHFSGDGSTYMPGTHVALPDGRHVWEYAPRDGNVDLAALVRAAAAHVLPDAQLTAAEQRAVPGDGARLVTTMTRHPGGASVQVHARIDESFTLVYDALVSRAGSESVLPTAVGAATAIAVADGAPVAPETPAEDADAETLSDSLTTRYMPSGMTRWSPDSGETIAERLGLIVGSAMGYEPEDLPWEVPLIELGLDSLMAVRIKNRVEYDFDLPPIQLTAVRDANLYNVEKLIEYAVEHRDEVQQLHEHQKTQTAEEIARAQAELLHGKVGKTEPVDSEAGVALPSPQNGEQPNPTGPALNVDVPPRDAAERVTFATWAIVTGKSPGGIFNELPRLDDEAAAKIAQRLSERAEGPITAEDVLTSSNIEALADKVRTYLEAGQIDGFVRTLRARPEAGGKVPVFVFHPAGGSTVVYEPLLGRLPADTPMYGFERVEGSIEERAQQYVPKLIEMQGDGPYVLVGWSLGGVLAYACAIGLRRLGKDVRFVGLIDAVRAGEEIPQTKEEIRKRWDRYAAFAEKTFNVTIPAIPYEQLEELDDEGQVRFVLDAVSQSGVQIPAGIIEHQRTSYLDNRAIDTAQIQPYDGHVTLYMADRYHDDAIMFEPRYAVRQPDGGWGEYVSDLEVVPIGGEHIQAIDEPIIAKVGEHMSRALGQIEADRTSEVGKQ

This test has as its target Polyketide synthase Pks13 (Mycobacterium tuberculosis (strain ATCC 25618 / H37Rv)) (UniProt I6X8D2). Kind of test: Mycobacterium tuberculosis Polyketide synthase 13 Thioesterase (PKS13). As to conditions: 30 µM. Also on record: scale not given: in the data most compounds retested in dose-response had high values. The format is functional.
Regarding `Cn1ccnc1CN1CCN(CC2CC2)[C@@H]2CS(=O)(=O)C[C@@H]21`, the Percent Effect is -9.98%.
On to `O=C1[C@@H]2CCN(CC3CCOCC3)C[C@@H]2OCCN1c1ccccc1`, for which the Percent Effect is -30.7%.
Take `CS(=O)(=O)c1ccc(-c2nc(C(=O)N3CCCC3)n3ccccc23)cc1`: the Percent Effect came to 74.1%.
Regarding `C[C@@H]1C[C@@H]2CCN(Cc3nccs3)C[C@H]2O1`, the Percent Effect came out at -25.2%.
In the case of `CN(C)C(=O)c1cc2c(nc1NCC1CC1)CCNCC2`, the Percent Effect was -20.1%.
For `CNC(=O)c1cnc(/C=C/c2cc(OC)c(OC)c(OC)c2)s1`, the Percent Effect is 17.9%.
Then `CCC(=O)NCC(CC)Oc1cccc(F)c1` (centres undefined), with -2.34%; and `CC(C)C(=O)N1CCC(n2nc(-c3ccco3)ccc2=O)CC1`, with 0.602%.
`c1cnc(NC[C@H]2OC[C@@H]3CCN(Cc4ccsc4)C[C@@H]32)nc1`: the Percent Effect is -14%.
As to `CC(=O)N1CCCC1c1ccc(-c2c(C)noc2C)cn1` (centres undefined), the Percent Effect is -29.1%.
In the case of `O=C(CSc1ccccn1)N1C[C@H]2CC[C@@H]1CN(Cc1cscn1)C2`, the Percent Effect is -9.36%.
With `CC1(C)O[C@@](C)([C@H]2CC3(CCN(c4cnccn4)CC3)CO2)CC[C@@H]1O`, the Percent Effect was determined as -3.99%.
As for `CCc1noc(Cn2c(=O)c3c(C(F)(F)F)cc(C)nc3n2C)n1`, the Percent Effect stood at 64.5%.
Then `N#Cc1c(C2CC2)cc(-c2ccc(O)cc2)nc1N`, with 44.4%.
With `CCOc1ccc(NC2CCN(CC(F)(F)F)C2=O)cc1C` (centres undefined), the Percent Effect was 7.36%.
Take `Cn1cc(N2C(=O)CC[C@@H]3[C@H]2CCN3Cc2cccc(C#N)c2)cn1`: the Percent Effect is -11.3%.
Then `COC(=O)CNC(=O)c1sc(-c2ccc(Cl)s2)nc1C`, with 51.9%.
As for `CCCOc1ccccc1CCCNc1ncnc2oc(C)nc12`, the Percent Effect was 18%.
As to `CC(NC(=O)CN(C)S(C)(=O)=O)c1nnc2n1CCCCC2` (centres undefined), the Percent Effect worked out at 76.2%.
As for `c1cnc(N2CCOCC3(CCCN(CC4CC4)C3)C2)cn1` (centres undefined), the Percent Effect was 2.73%.
The same measure for `O=C(CSc1nccc(-c2ccc3c(c2)OCO3)n1)N1CCOCC1`: 26.7%; for `CC(C)(C)c1nc(CN2CCc3onc(-c4cccc(F)c4)c3C2)no1`: -16.5%; for `CNc1cc(C)nc(NCc2cc(C)cc3c(C)c(C)[nH]c23)n1`: 13%.
Regarding `c1ccc(NC[C@@H]2CCC[C@@H]3CN(Cc4cccnc4)C[C@@H]32)nc1`, the Percent Effect came out at -17.4%.
Take `CCC(=O)NCC(=O)NCC(C)(C)c1cccc(Br)c1`: the Percent Effect was determined as 50.4%.
Then `CCOC(=O)[C@]12CCCN(Cc3cccs3)C[C@H]1CN(C(C)C)C2`, with -0.678%.
As to `CC(CN1CCCC1=O)NC(=O)c1ccc(-c2ccco2)[nH]c1=O` (centres undefined), the Percent Effect was 73%.
For `CN1C(=O)[C@H]2CC[C@@H]1CN(C(=O)c1sccc1S(N)(=O)=O)C2`, the Percent Effect stood at -33.4%.
As for `CN(CC1CCCCC1)C(=O)c1ccc(-n2ncc(C#N)c2N)cc1`, the Percent Effect stood at 52.7%.
Regarding `CCC(C)NC(=O)c1ccc(-c2ccco2)[nH]c1=O` (centres undefined), the Percent Effect is 7.06%.
The same measure for `COc1ccc(C2CCCN2C(=O)c2cc3c([nH]c2=O)CCC3)cc1` (centres undefined): 57.9%.
Take `O=C(c1ccccc1)C1CCN(c2cncc(-n3cccn3)n2)CC1`: the Percent Effect was 75.5%.
`COc1cccc(CN2CCC3(CC2)CCN(c2ncc(C)cn2)C3)c1`: the Percent Effect was -24.2%.
As for `COc1cc(N2C[C@H]3CCC[C@@H](CN(C)C4CC4)[C@H]3C2)ncn1`, the Percent Effect is -5.89%.
Take `CS(=O)(=O)CC(=O)N1C[C@H]2CCC[C@@]2(COCc2ccncc2)C1`: the Percent Effect was -8.5%.
With `Cc1cscc1C(=O)Nc1cc(CSCCO)ccn1`, the Percent Effect is 11.8%.
`Cn1c(NCCC(=O)N2CCCC2)c(C#N)c(=O)n(C)c1=O`: the Percent Effect was 1.71%.
The same measure for `CN1CCO[C@H]2CN(S(=O)(=O)c3ccc(C#N)cc3)C[C@H]21`: -7.61%; for `Fc1cccc(CN2C[C@@H]3CN(c4ncccn4)C[C@@H]3C2)c1`: -4.52%.
As to `COCCN1C[C@H]2CN(Cc3cccc(OC(F)(F)F)c3)CCN2C1=O`, the Percent Effect came to -30.8%.
With `COC(=O)Nc1ccc(CNc2cncc(-n3cccn3)n2)cc1`, the Percent Effect was 25.1%.
As to `CN1C(=O)[C@H]2CC[C@@H]1CN(c1ncnc3ccsc13)C2`, the Percent Effect was found to be 38.1%.
Regarding `Cc1cnn(CC2CN(Cc3nnc(C4CC4)o3)CCO2)c1` (centres undefined), the Percent Effect is -7.17%.
Regarding `Cn1cc(-c2ncc3c(c2C(=O)O)CCN(CC2CC2)C3)cn1`, the Percent Effect is -9.1%.
As to `CCS(=O)(=O)N1CC[C@H]2O[C@H](c3nnc(C)o3)CC[C@H]21`, the Percent Effect was -8.23%.
As for `CC(=O)N1C[C@@H](c2ccsc2)[C@@H]2CN(CC3CCCCC3)CC[C@@H]21`, the Percent Effect was 18%.
As to `CN(C(=O)c1ccc(-n2ncc(C#N)c2N)cc1)C1CCCC1`, the Percent Effect was -1.63%.
For the compound `Cc1csc([C@H]2C[C@@H]3CCN(C(=O)c4cnccn4)C[C@H]3O2)n1`, the Percent Effect is -30.8%.
For `CCCNC(=O)c1nc2c(o1)CN(C(=O)CN(C)C)C2`, the Percent Effect stood at -38.7%.
Then `Cc1ncc(CN)c(-c2cn(C)c3ccccc23)n1`, with 140%; and `Cc1cc(CN2CC[C@@H]3O[C@@H](c4nnc(C)o4)C[C@H]3C2)no1`, with -7.21%.
Take `O=C1CO[C@H]2CN(Cc3cccnc3)C[C@H]2N1`: the Percent Effect was 0.623%.
Regarding `Cn1cncc1C(=O)N1C[C@@H]2CCN(c3cnccn3)C[C@@H]2C1`, the Percent Effect came to -6.26%.
Regarding `CCOCC(=O)N1C[C@H]2CN(CC3CC3)C(=O)[C@H]2C1`, the Percent Effect is -37.5%.
For the compound `O=C1[C@@H]2CN(Cc3cc4ccccc4o3)C[C@]2(C(=O)O)CN1CC1CC1`, the Percent Effect was -17.7%.
With `Cc1cc(N2CCCC2c2cncc(N(C)C)n2)ncn1` (centres undefined), the Percent Effect is -0.232%.
Take `CS(=O)(=O)N1CCO[C@@H]2CN(C(=O)C3CC(F)(F)C3)C[C@@H]2C1`: the Percent Effect was found to be -14.3%.
Turning to `COc1ccc(CNC[C@@]2(COc3cccnc3)C[C@@H](O)[C@@H](O)C2)cc1`, the Percent Effect was found to be 0.869%.
As to `Cc1noc(C)c1CN1C[C@@H]2COC[C@@H](C(=O)N3CCCCO3)[C@@H]2C1`, the Percent Effect turned out to be 6.29%.
Then `CC(=O)N1C[C@@H](F)[C@@H](OCc2nc3ccc(C#N)cc3[nH]2)C1`, with -28.7%.
Consider `COCCNC(=O)c1nc(-c2cn(C)cn2)n2ccccc12`, for which the Percent Effect was 21.3%.
On to `CNC(=O)c1cc2c(nc1NCC1CC1)CCN(CC1CC1)CC2`, for which the Percent Effect was 42.7%.
Turning to `CN(C)C(=O)c1nc(-c2ccc(S(C)(=O)=O)cc2)c2ccccn12`, the Percent Effect was 48.7%.
Regarding `CNC(=O)[C@H]1C[C@@H]2CN(C(=O)c3ccccn3)C[C@@H]2N1S(C)(=O)=O`, the Percent Effect worked out at -6.49%.
For `COC[C@@]12CCO[C@@H]1CCN(C(=O)COc1ccccc1OC)C2`, the Percent Effect worked out at -28.6%.
`CC(C)C(C)N1Cc2cccc(NCC(=O)N(C)C)c2C1` (centres undefined): the Percent Effect is -6.55%.
As to `CC(C)c1cc(C(=O)N2C[C@H]3CC[C@@H]2CN(Cc2ccccn2)C3)no1`, the Percent Effect came to -30.6%.
Take `CC(C)N1CCCC(C(=O)N2CCN(c3nsc4ccccc34)CC2)C1` (centres undefined): the Percent Effect was -2.9%.
As to `Cc1nc([C@H]2C[C@@H]3CCN(Cc4scnc4C)C[C@H]3O2)no1`, the Percent Effect was -27.4%.
The same measure for `O=C(OCC1CCN(c2ccccc2)C1)c1cscn1` (centres undefined): 62.9%; for `CCOC(=O)[C@@H]1[C@@H](c2ccccc2)CN2CCN(C(C)=O)C[C@H]12`: 0.569%; for `Cc1ccc2nc(-c3cnc(N)nc3)cc(C(=O)N(C)C)c2c1`: 1.85%.
The same measure for `c1cnc(N2CCC3(CCCN(CC4CCCCC4)C3)C2)cn1` (centres undefined): 66.6%; for `COCCN1CCc2cc(C(=O)NC(C)C)c(NCC3CC3)nc2CC1`: 45.7%.
For `CC(=O)NCC1CCN(C(=O)NCc2ccc3c(c2)OCCO3)CC1`, the Percent Effect was -0.159%.
On to `CNC(=O)CNC1CC2(CCN(c3ncccn3)CC2)c2ccccc21` (centres undefined), for which the Percent Effect was 61.9%.
For the compound `Cn1cccc1C(=O)N1C[C@H]2CC[C@@H]1CN(Cc1cscn1)C2`, the Percent Effect is -21.5%.
On to `Cn1cc(-c2ncc3c(c2C(=O)O)CCN(CC2CCOC2)C3)cn1` (centres undefined), for which the Percent Effect turned out to be 111%.
Then `Cn1cc(CN2C[C@H](Oc3ncccc3F)[C@H]3OCCC[C@H]32)cn1`, with 4.64%; and `O=c1[nH]c2cc3c(cc2cc1CN1CCCC1c1ccccn1)OCO3` (centres undefined), with 78.6%.
As for `O=C(C1CCCCC1)N1C[C@H]2CNC[C@H]2C1`, the Percent Effect was -22.2%.
On to `COc1ccc2nc(C3CC3)cc(C(=O)NCc3noc(C)n3)c2c1`, for which the Percent Effect was found to be 83.5%.
Take `CN(Cc1noc(C(C)(C)C)n1)Cc1ccccc1N1CCCCC1`: the Percent Effect worked out at 1.5%.
For the compound `Cc1ccc(CNC(=O)C2CCCCN2C(=O)OC(C)(C)C)cn1` (centres undefined), the Percent Effect turned out to be 56.8%.
As for `Cc1cc(CN2CC[C@H]3C[C@H](C)O[C@@H]3C2)no1`, the Percent Effect was -27.6%.
The same measure for `O=C(Cc1ccccn1)N1CCN2C[C@H](Oc3cccc(F)c3)C[C@H]2C1`: -20.8%; for `O=C(c1ccnnc1)N1CCN2C[C@H](Oc3cccnc3)C[C@H]2C1`: -17.2%.
Regarding `CC[C@H](C)[C@H](N)C(=O)Nc1nc(-c2cnc(N(C)C)nc2)cs1`, the Percent Effect came to 146%.
As to `Cn1ccnc1CN1C[C@H](N2CCOCC2)[C@@H]2OCCC[C@@H]21`, the Percent Effect was -10.5%.
In the case of `CN(C)c1ccc(CN2C[C@H]3CC[C@@H]2CN(C2CCOCC2)C3)cn1`, the Percent Effect was -33%.
Then `COc1ccc(NC(=O)Cn2c(=O)nc(N)c3cc(C)sc32)cc1`, with -1.59%.
The same measure for `CN(C)[C@H]1C[C@@H](Cc2cc(CO)on2)C1(C)C`: -32.8%; for `CCc1nccn1CC(=O)N1C[C@H]2CC[C@@H]1CN(C(=O)N(C)C)C2`: -13.8%; for `O=C(C1CC(=O)N(c2ccccc2Br)C1)N1CCCCCC1` (centres undefined): -11.4%.
Then `CC(C)N1CCO[C@H]2CN(C(=O)c3ccncc3F)C[C@H]21`, with -27%; and `COc1cccc(N2CCN(C(=O)C(O)c3ccccc3Cl)CC2=O)c1` (centres undefined), with 55.5%.
As to `COc1ccc2[nH]cc(-c3ccnc(N4CCC(C)CC4)n3)c2c1`, the Percent Effect was found to be 71.9%.
Then `O=C(C1CCOCC1)N1CC[C@H]2[C@H]1CCN2c1nncs1`, with -28.6%; and `Cn1nc(-c2ccccc2)cc1[C@H]1CN2CC[C@H]1C[C@@H]2CNS(C)(=O)=O`, with -32.5%.
For `O=C(c1cccnc1)N1CCc2ncnc(N3CCOCC3)c2CC1`, the Percent Effect worked out at -1.96%.
Turning to `CNC(=O)c1cc2c(nc1NCC1CC1)CCNCC2`, the Percent Effect stood at 81.7%.
Take `Cc1cc(C)n(-c2cncc(NCCNS(C)(=O)=O)n2)n1`: the Percent Effect came to 59.2%.
`CCN(Cc1nc2c(cnn2C)c(=O)[nH]1)c1cccc(F)c1`: the Percent Effect was -8.73%.
Take `CCOC(=O)[C@@H]1[C@@H](c2ccccc2)CN2CCN(C(=O)C3CC3)C[C@H]12`: the Percent Effect came to -34.9%.
Then `Cc1cnn(CC2CCCN2Cc2cc(=O)n3cccc(C)c3n2)c1` (centres undefined), with -5.2%; and `COc1ccc(C2Nc3ccccc3NC3=C2C(=O)NC3)cc1OC` (centres undefined), with -7.87%.
As for `CC(=O)c1ccc(N2CCCC(CO)(Cc3ccccc3F)C2)nc1` (centres undefined), the Percent Effect was -9.09%.
`COc1ccc(CC(C)Nc2cccc(SC)c2)cc1` (centres undefined): the Percent Effect turned out to be 57.2%.
Then `NC(=O)c1cc(-n2cc(-c3cccc(C(=O)O)c3)cn2)cs1`, with -18.4%.
